Dicer inh: human Dicer pre-microRNA cleavage inhibition. Q9UPY3. cat-ELCCA pre-miR-21 Dicer processing, chemiluminescence; hits give high values. z-score at 25 µM. 47,000 tested, 6% active. AID 1347074; in the data active = z-score above about 3, passing the limit was not always enough;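 also: higher signal means more uncleaved substrate so more Dicer inhibition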
Hits are given with their value; 0 = inactive. Only a selection was taken, and hits are over-represented in it overall.

SMILES	Dicer inh
COc1cc2c(cc1OC)C1=C(C#N)CN(c3ccc(C)c(C)c3)CN1CC2	4.5
COc1cccc(C2N(Cc3ccccc3)CCN2Cc2ccccc2)c1O	0
CCCCC(Nc1ncnc2ccc(Br)cc12)C(=O)O (centres undefined)	3.9
CCOc1ccc2nc(NC3=NCN(CCc4ccccc4)CN3)nc(C)c2c1	0
Cc1cc2ncc(-c3ccnc(SCc4cccc(Cl)c4)n3)c(C)n2n1	0
CCOC(=O)c1c(C)oc2ccc(OC)cc12	0
CCOc1cc(S(=O)(=O)n2ccnc2C(C)C)ccc1Br	0
CN(C)c1ccc(C2CC(=O)c3ccccc3N2)cc1 (centres undefined)	0
CCc1ccc(-c2cc(O)cc3sc(=O)oc23)cc1	0
Cc1ccc(-c2cc(C(F)(F)F)n3ncc(C(=O)Nc4ccc5c(c4)OCO5)c3n2)cc1	0
Cc1ccc(CN2C(=O)C(O)(c3c[nH]c4ccccc34)c3cc(Br)ccc32)c(C)c1 (centres undefined)	0
CCOC(=O)c1cc(C#N)c(Sc2n[nH]c(=O)n2Cc2ccc(C(F)(F)F)cc2)nc1C	0
O=[N+]([O-])c1ccsc1Sc1ccc(Cl)cc1	0
Nc1ncc(C(=O)Nc2ccccc2F)c(C(F)(F)F)n1	0
CCSCCOC(=O)C1=C(C)NC2=C(C(=O)CC(C)(C)C2)C1c1ccsc1 (centres undefined)	0
Cn1cc(/C(N)=N/O)c(=O)n(Cc2ccccc2)c1=O	7
COC(=O)c1ccsc1NC(=O)c1ccc(C)cc1	0
CCSCCOC(=O)C1=C(C)NC2=C(C(=O)CCC2)C1c1ccc(C(=O)OC)cc1 (centres undefined)	0
COc1ccc(OC)c(C2/C(=C(/O)c3ccc(C)cc3)C(=O)C(=O)N2c2cccnc2)c1 (centres undefined)	0
O=C(Cn1c(-c2ccccc2)cc(=O)n2ncnc12)N/N=C/c1ccc2c(c1)OCO2	0
O=c1c(Cc2ccc(Cl)cc2Cl)c(-c2ccccc2)sc2ccccc12	0
COc1ccccc1NC(=S)Nc1ccccn1	0
O=C(Nc1ccccc1SCC(O)Cn1ccc2ccccc21)c1ccc(Cl)cc1 (centres undefined)	0
O=C1CC(Cc2ccccc2)C(=O)N1c1ccncc1 (centres undefined)	0
COC(=O)C1=C(C)NC(C)=C(C(=O)OC(C)C)C1c1cccc2nonc12 (centres undefined)	0
SMILES	Dicer inh
CCN(CCS(=O)(=O)c1ccc(Cl)cc1)C(=O)Nc1ccccc1	3.3
O=C1CC(N2CCN(c3ccccn3)CC2)C(=O)N1c1ccc(F)cc1 (centres undefined)	0
Cc1cc(C(=O)Nc2ccc(F)cc2)c(C)o1	0
COc1ccc(OC)c(C2Nc3ccc(C)cc3-c3cc(C)nn32)c1 (centres undefined)	0
CN(C)CCN1C(=O)C(=O)/C(=C(/O)c2ccc(S(=O)(=O)N(C)C)cc2)C1c1ccccc1F (centres undefined)	0
O=C1COc2ccc(C3=Nc4ccccc4SC(c4ccccc4)C3)cc2N1 (centres undefined)	0
CCOC(=O)c1cc(-c2ccccc2)sc1NC(=O)Nc1ccc(Cl)cc1	0
Cc1cc(S(=O)(=O)Nc2ccnn2C)c(C)cc1Cl	0
O=c1c2cnn(-c3ccccc3)c2ncn1/N=C/c1ccc(Cl)cc1	0
Cc1noc(C)c1-c1nc(CSc2n[nH]c(=O)n2-c2cccnc2)no1	0
Cc1nc(N2C(=O)c3oc4ccc(F)cc4c(=O)c3C2c2ccc(F)cc2)sc1C (centres undefined)	0
O=C(Cc1c(F)cccc1Cl)NC(=O)Nc1ccc(F)c(Cl)c1	3.9
CCOc1ccc(C(=O)CC2(O)C(=O)Nc3ccccc32)cc1 (centres undefined)	3.4
C=C(C)Cn1c(-c2ccco2)nc2ccccc21	0
CC(=O)N1CCN(CCn2c(C)c3c(=O)n(-c4nc5ccccc5s4)[nH]c3cc2=O)CC1	0
CC(C)OC(=O)c1cccc(C(=O)O)n1	0
c1cc2c(cc1CNCCCN1CCOCC1)OCO2	5.8
O=C(Nc1cccc(O)c1)c1cc2n(n1)C(C(F)(F)F)CC(c1ccco1)N2 (centres undefined)	3.3
O=C(c1ccccc1Cl)c1nccn1Cc1ccc(Cl)cc1	0
COCCOC(=O)c1c(C)oc2ccc(OC(=O)c3ccco3)cc12	0
COc1ccc(OC)c(S(=O)(=O)c2ccc(Cl)cc2[N+](=O)[O-])c1	4.2
COc1ccc(C2C3CCc4ccccc4C3=NN2C(=O)CSc2nnc(-c3ccncc3)o2)cc1 (centres undefined)	0
Cc1ccc(C)n1-c1ccc(Cl)c(C(=O)O)c1	8.2
CC1=C(C(=O)Nc2ccccc2)S(=O)CCO1 (centres undefined)	3.3
Clc1ccc(-c2nc(-c3cc(Cl)c(Cl)s3)cs2)cc1	0
S=c1[nH]c(=S)c2cnc(N3CCOCC3)nc2[nH]1	3.41
c1ccc2[nH]c(CN3CCCCC3)nc2c1	0

Bioassay records deposited in PubChem BioAssay by Center for Chemical Genomics, University of Michigan.
